These results are taken from PubChem BioAssay (Tox21).

Inconclusive results are not listed. A call without a number means that no potency is given here. Values without a mark were called inactive. Active and inactive are the calls of the source. Calls come from the whole dose curve.
Potency is the fitted concentration of half-maximal effect.

The target of the assay is Peroxisome proliferator-activated receptor gamma (Homo sapiens) (UniProt P37231). Briefly: qHTS assay to identify small molecule antagonists of the peroxisome proliferator-activated receptor gamma (PPARg) signaling pathway (AID 743191). Note: nearly all actives have a fitted effect of over 30% in size. The following applies: HEK293H PPARg-UAS-bla, beta-lactamase ratio, antagonist, 17 h; series mostly up to 62.6 µM. From the text: U.S. Tox21 Program National Center for Advancing Translational Sciences [NCATS] NIH Chemical Genomics Center [NCGC] U.S. Environmental Protection Agency [EPA] National Institutes of Environmental Health Sciences [NIEHS] National Toxicology Program [NTP] U.S. Food and Drug Administration [FDA] Tox21 Assay Overview: The peroxisome proliferator-activated receptors (PPARs) are lipid-activated transcription factors of the nuclear receptor superfamily with three distinct subtypes namely PPAR alpha, PPAR delta (also called PPAR beta) and PPAR gamma (PPARg). All these subtypes heterodimerize with Retinoid X receptor (RXR) and these heterodimers regulate transcription of various genes. PPAR-gamma receptor (glitazone receptor) is involved in the regulation of glucose and lipid metabolism. To identify the compounds that inhibit PPAR-gamma signaling, GeneBLAzer PPAR gamma UAS-bla HEK293H cell line (Invitrogen, Carlsbad, CA, USA) containing a beta-lactamase reporter gene under control of an Upstream Activator Sequence (UAS) was used to screen the Tox21 compound library.
Sequence of Peroxisome proliferator-activated receptor gamma (Homo sapiens) (P37231 whole entry, looked up): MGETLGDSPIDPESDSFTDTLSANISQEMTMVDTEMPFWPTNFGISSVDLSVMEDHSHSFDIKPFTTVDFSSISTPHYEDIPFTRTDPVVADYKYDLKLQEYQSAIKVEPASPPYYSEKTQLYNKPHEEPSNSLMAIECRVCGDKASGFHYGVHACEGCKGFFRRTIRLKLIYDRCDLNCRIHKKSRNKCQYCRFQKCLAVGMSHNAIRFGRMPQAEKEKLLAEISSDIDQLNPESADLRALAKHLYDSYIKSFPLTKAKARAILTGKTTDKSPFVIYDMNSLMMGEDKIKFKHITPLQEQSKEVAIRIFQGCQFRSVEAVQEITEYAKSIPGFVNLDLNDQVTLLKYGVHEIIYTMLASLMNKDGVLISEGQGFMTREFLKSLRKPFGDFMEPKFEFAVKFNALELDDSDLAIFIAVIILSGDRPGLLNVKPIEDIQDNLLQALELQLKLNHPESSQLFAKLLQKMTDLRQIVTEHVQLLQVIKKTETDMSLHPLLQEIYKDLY
Tox21 Assay Protocol Summary: PPARg-bla cells were dispensed at 3000 cells/6uL/well in 1536-well black wall/clear bottom plates using a Multidrop Combi (Thermo Fisher Scientific, Waltham, MA) dispenser. After the assay plates were incubated at 37C and 5% CO2 for 5 h, 23 nL of compounds dissolved in DMSO, positive controls or DMSO only was transferred to the assay plate by a Pintool station (Kalypsys, San Diego, CA). The assay plates were incubated at 37C for 17 h. After 1 uL of LiveBLAzerTM B/G FRET substrate was added using a Bioraptr Flying Reagent Dispenser (FRD) workstation (Beckman Coulter, Indianapolis, IN, USA), the plates were incubated at room temperature for 1 h, and fluorescence intensity was measured by an Envision plate reader (PerkinElmer, Shelton, CT).
Turning to `CCc1ccc(C2CCNCC2)cc1`, the Potency entry is “inactive”.
Same read-out and setting: the result for `O=C(Cl)c1ccccc1` reads “inactive”; that for `CC(O)CCl` (stereo not given), “inactive”.
On to `COP(=O)(O)OC`, for which the Potency entry is “inactive”.
The same measure, in the same setting: the result for `[P]#[In]` reads “inactive”.
On to `CCOC(=O)C(Cl)Cc1cc(-n2nc(C)n(C(F)F)c2=O)c(F)cc1Cl` (stereo not given), for which the Potency result was “inactive”.
Still for that read-out and setting: the result for `C1CN2CCC1CC2` reads “inactive”; that for `CCN(CCO)CCO`, “inactive”.
On the same count and under the same terms, with `O=C(O)C(Br)(Br)Br` the entry was “inactive”; with `ClCCCCCCCl`, “inactive”.
The same measure, in the same setting: with `CCN[C@@H](C)Cc1ccccc1` the entry was “inactive”; with `C(COCC1CO1)OCC1CO1` (stereo not given), “inactive”.
For `CC(C)(C)C(=O)Cl`, the Potency entry is “inactive”.
Regarding `COc1ccccc1OC`, the Potency result is “inactive”.
For `CNC(=O)Oc1cc(C)c(N(C)C)c(C)c1`, the Potency result was “inactive”.
Consider `CCCOC(=O)c1cncn1C(C)c1ccccc1` (stereo not given), for which the Potency entry is “inactive”.
As to `CCC1(c2ccccc2)C(=O)N(COC)C(=O)N(COC)C1=O`, the Potency entry was “inactive”.
Same read-out and setting: with `ClCCN1CCCC1` the entry was “inactive”; with `CCCC[N+](=O)[O-]`, “inactive”; with `ClCCCCl`, “inactive”.
Still for that read-out and setting: the result for `CCC(C)(C#N)N=NC(C)(C#N)CC` (stereo not given) reads “inactive”; that for `CC(C)(N)Cc1ccccc1Cl`, “inactive”; that for `CCC(C)C(C)(COC(N)=O)COC(N)=O` (stereo not given), “inactive”.
In the case of `CCC(CC)(CNC(=O)CCCO)c1cccc(OC)c1`, the Potency entry is “inactive”.
With `CCC(=O)OC1(c2ccccc2)CCN(C)CC1`, the Potency entry is “inactive”.
The same measure, in the same setting: with `CCCCOC(C)=O` the entry was “inactive”.
Regarding `Cc1ccc2cc(C)ccc2c1`, the Potency entry was “inactive”.
The same measure, in the same setting: the result for `O=C1CCCCC1Cl` (stereo not given) reads “inactive”.
Same read-out and setting: with `CCCCCCCCSC(=O)Oc1cc(Cl)nnc1-c1ccccc1` the figure was 43.6 µM (active).
Regarding `Clc1cc2c(cc1Cl)Oc1cc(Cl)c(Cl)cc1O2`, the ratio activity, negative = inhibition is -3.27% [at 0.275 µM].
On to `CN(C)CCc1c[nH]c2cccc(OP(=O)(O)O)c12`, for which the Potency entry was “inactive”.
Turning to `CS(=O)(=O)c1ccc(C(=O)C2C(=O)CCCC2=O)c(Cl)c1COCC(F)(F)F`, the Potency result is “inactive”.
As for `COc1ccc(C=O)cc1O`, the Potency result was “inactive”.
Same read-out and setting: the result for `CCCN1CCC[C@@H]2Cc3nc(N)ncc3C[C@H]21` reads “inactive”.
Same read-out and setting: with `BrCC1CO1` (stereo not given) the entry was “inactive”; with `CCN1CCCC1CNC(=O)C(O)(c1ccccc1)c1ccccc1` (stereo not given), “inactive”.
The same measure, in the same setting: with `BrCCc1ccccc1` the entry was “inactive”; with `CC[C@@H](CO)NC(=O)[C@@H]1C=C2c3cccc4c3c(cn4C)C[C@H]2N(C)C1`, “inactive”; with `Clc1nc(Cl)nc(Nc2ccccc2Cl)n1`, “inactive”.
Turning to `NC1(c2ccccc2)CCCCC1`, the Potency result is “inactive”.
